Holding throughout (test): NCI-60 one-dose screen, 48 h (100 = growth as untreated, 0 = no growth, -100 = all killed)
What all share (settings): 10 µM unless noted

Assay [1] relates to NCI-H23 lung.
For assay [2], the system named is NCI-H226 lung.
Assay [3] relates to NCI-H322M lung.
Assay [4] relates to HOP-62 NSCLC.
The test system of assay [5] is NCI-H460 lung.
Assay [6] has as its system NCI-H522 lung.
Assay [7] concerns A549/ATCC NSCLC.
Assay [8] relates to 786-0 renal.
Assay [9] concerns COLO 205 colon.
The test system of assay [10] is DU-145 prostate.
Assay [11] relates to K-562 leukemia.
Assay [12] relates to MALME-3M melanoma.
For assay [13], the system named is MDA-MB-231 breast.
Assay [14] deals with RXF 393 renal.
Assay [15] relates to SF-268 CNS.
In assay [16] the test system is SF-295 CNS.
Assay [17] concerns SF-539 CNS.
The test system of assay [18] is UACC-257 melanoma.
The test system of assay [19] is M14 melanoma.

About 83,000 compounds went through this panel and 20% of them were active in at least one assay; those are over-represented in the sample as a whole.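 Step 1: grow cells in 96-well plates. Step 2: add test compound at a single concentration. Step 3: incubate 48 h. Step 4: record percent growth.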 Unmarked numbers belong to inactive results. Active and inactive are the calls of the source. How the source made its calls: active means growth percent below 10; inactive means the rest.

Take `CSC1=N/C(=C\c2cccc(OCc3ccc(Cl)cc3)c2)C(=O)N1`: the growth in assay [1] was 82.8%; in assay [2], 75%; in assay [3], 87.2%; in assay [4] it was 99.4%; in assay [5], 81.3%; in [6] it was 48%. The growth in assay [7] was 83.4%; in assay [8] it was 83.8%; in [9], 82.8%; in assay [10] it was 77.7%; in assay [11], 81.7%; in [12], 99%. The growth in [13] was 99.8%; in [14] it was 104%; in assay [15] it was 85.3%; in [16], 87.6%; in assay [17], 99%; in assay [18] it was 100%. Besides, the growth in assay [19] is 88%.
Consider `NC(CCC(=O)NC(CS)C(=O)NCC(=O)O)C(=O)O` (configuration not stated), for which the growth in assay [1] was 108%; in assay [2] it was 101%; in assay [3], 126%; in assay [4], 103%; in [5], 106%; in [6], 98.3%. Moreover, the growth in assay [7] was 94.2%; in assay [8], 109%; in assay [9], 104%; in assay [10], 112%; in [11] it was 84.2%; in assay [12], 122%. The growth in assay [13] is 117%; in assay [14], -24.6% (active); in assay [15] it was 103%; in assay [16] it was 104%; in assay [17], 105%; in [18] it was 101%. For the same compound, the growth in [19] was 108%.
On to `C=CCCCCOc1cccc(/C=C2\N=C3SCCCN3C2=O)c1`, for which the growth in assay [1] was 102%; in assay [2], 94.3%; in assay [3] it was 84.6%; in assay [4], 94.5%; in assay [5], 103%; in assay [6], 83.3%. Besides, the growth in [7] was 93.2%; in assay [8], 95%; in assay [9], 101%; in [10], 108%; in assay [11] it was 91.5%; in assay [12] it was 115%. Besides, the growth was 88.6% in assay [13]; 114% in assay [14]; 110% in assay [15]; 96% in assay [16]; 104% in assay [17]; 112% in assay [18]. Besides, the growth in [19] was 103%.
Regarding `Clc1ccc(-c2nc(-c3cccs3)no2)cc1`, the growth is 89.9% in assay [1]; 97.3% in assay [2]; 99.4% in assay [3]; 85.9% in [4]; 97.4% in assay [5]; 85.8% in assay [6]. For the same compound, the growth is 94.8% in assay [7]; 94.5% in assay [8]; 109% in assay [9]; 97.4% in assay [10]; 101% in [11]; 111% in [12]. The growth in assay [13] is 84.2%; in [14] it was 114%; in [15] it was 102%; in assay [16], 108%; in assay [17] it was 102%; in [18] it was 86.4%. Further, the growth in [19] is 105%.
Take `Cc1ccc(NC(=O)c2cc(NCc3cc(O)ccc3O)ccc2O)cc1`: the growth in [1] was 92.9%; in assay [2] it was 95.4%; in [3], 101%; in assay [4] it was 97.9%; in assay [5], 102%; in assay [6] it was -27.5% (active). The growth in [7] was 80.5%; in assay [8] it was 101%; in [9] it was 105%; in assay [10] it was 106%; in assay [11], 70.9%; in assay [12] it was 97.9%. Besides, the growth in [13] was 78.5%; in assay [14], 87.5%; in assay [15] it was 83.5%; in assay [16], 116%; in [17], 84.3%; in assay [18], 78.9%. For the same compound, the growth in assay [19] is 107%.
`O=C(NCCN1CCCC1)n1cc(-c2ccncc2)c(-c2cc(O)cc(Cl)c2)n1`: the growth in assay [1] was 102%; in [2], 93.9%; in [3], 115%; in assay [4] it was 92.3%; in [5], 99.2%; in assay [6] it was 98.6%. The growth in assay [7] is 101%; in assay [8], 79.2%; in [9], 76.4%; in assay [10] it was 104%; in assay [11] it was 82%; in [12], 9.44% (active). Besides, the growth in [13] was 80.8%; in [14] it was 75.5%; in assay [15], 92.6%; in assay [16], 125%; in assay [17] it was 77.9%; in [18], 43.4%. Besides, the growth in assay [19] is 25.4%.
Consider `Fc1cc(-c2cnc3nonc3n2)c(Cl)cc1Cl`, for which the growth in assay [1] was 94.2%; in [2], 111%; in assay [3], 94.1%; in assay [4] it was 98.3%; in [5], 106%; in assay [6], -72.3% (active). Further, the growth was 102% in [7]; 79.3% in [8]; 60.2% in assay [9]; 85.3% in assay [10]; 28.9% in [11]; 41.1% in [12]. Besides, the growth in assay [13] was 83.4%; in assay [14], 93%; in [15], 90.9%; in [16], 99.4%; in [17], 110%; in [18], 96%. For the same compound, the growth in [19] was 76.8%.
As for `Cc1ccc(C(CN(C)C)C(=O)c2ccccc2)cc1` (configuration not stated), the growth in assay [1] was 71.5%; in [2], 80.9%; in assay [3], 101%; in [4] it was 101%; in assay [5], 71.7%; in [6], -66.4% (active). For the same compound, the growth in [7] was 81.7%; in [8], -20.7% (active); in [9], 43.5%; in [10], 34.7%; in assay [11], -26.8% (active); in [12] it was 79.8%. Also, the growth in assay [13] was 25.4%; in assay [14], 43.6%; in assay [15], 25.9%; in assay [16], 85.6%; in assay [17], 57.6%; in assay [18], 49.1%. Moreover, the growth in assay [19] is 31.6%.

(Values after PubChem BioAssay (NCI).)
